# In PubChem BioAssay (Tox21):
# Calls of active or inactive are those of the source. Calls follow the shape of the dose curve; as a rule, active = well fitted activation curve with a large enough effect in the repeat runs; inconclusive = weak or mixed curves; inactive = flat fitted curve, though single readings scatter.
# Target: KiSS-1 receptor (Homo sapiens) (UniProt Q969F8)
# Assay: Human kisspeptin (KISS1R) small molecule agonists, calcium flux assay in KISS1R-HEK293 cells (AID 1920064)
# Conditions: KISS1R-HEK293, calcium flux fluorescence, agonist; series mostly up to 76.8 µM; activation: at the top concentration
# Text: National Center for Advancing Translational Sciences [NCATS]
# Division of Preclinical Innovation [DPI]
# U.S. Environmental Protection Agency [EPA]
# National Institutes of Environmental Health Sciences [NIEHS]
# National Toxicology Program [NTP]
# U.S. Food and Drug Administration [FDA]
# Kisspeptin and its receptor KISS1R play key roles in mammalian reproduction due to their involvement in the onset of puberty and control of the hypothalamic-pituitary-gonadal axis such as regulates GnRH release from the hypothalamus. The kisspeptin/KISS1R system also plays a direct role in peripheral organs (including the ovary, testis, uterus, and placenta) and is implicated in reproductive diseases such as miscarriage and polycystic ovary syndrome (PCOS). Abnormal KISS1R activity is associated with abnormal puberty, infertility, endometriosis, and hormone-dependent tumors. The KISS1 receptor (KISS1R, also called GPR54), a G-protein-coupled receptor (GPCR), acts (through phospholipase C) to increase intracellular inositol trisphosphate and then release intracellular calcium stores. Cell-based KISS1R-HEK293 assay is using HEK293 cells that have been genetically engineered to express the human KISS1R, which activity can be measured by calcium signaling. A compound/drug can activate (agonist) KISS1R that can be monitored by levels of intracellular calcium.
# KISS1R-HEK293 cells developed by Codex Corp contain human KISS1R gene, which was stably integrated into HEK 293 cells. The compound activation can be detected by fluorescence intensity via calcium flux assay. This cell line has been used to screen the Tox21 10K compound library to identify agonists of KISS1R.
# KISS1R-Hek293 cells were dispensed at 1500 cells/4uL/well in 1536-well black wall/clear bottom plates using a multidrop dispenser. After the assay plates were incubated at a 37 C/5% CO2 incubator for 18 hours, 4 microL of Calcium Dye Solution was added to each well. The plates were incubated at 37 C for 1 hour. And then 23 nL of compounds dissolved in DMSO, positive controls, or DMSO only was transferred to the assay plate by a pin tool station. The fluorescence intensity in the plates was measured using FDSS 7000EX kinetic plate reader with a filter set of Ex/Em=480/540 for 3 min at 1 sec intervals. Each test compound was measured at 15 concentrations and in triplicates.
# % is scaled to controls: 0 for no effect and ±100 for the full control effect.
# Sequence of KiSS-1 receptor (Homo sapiens) (Q969F8 whole entry, looked up): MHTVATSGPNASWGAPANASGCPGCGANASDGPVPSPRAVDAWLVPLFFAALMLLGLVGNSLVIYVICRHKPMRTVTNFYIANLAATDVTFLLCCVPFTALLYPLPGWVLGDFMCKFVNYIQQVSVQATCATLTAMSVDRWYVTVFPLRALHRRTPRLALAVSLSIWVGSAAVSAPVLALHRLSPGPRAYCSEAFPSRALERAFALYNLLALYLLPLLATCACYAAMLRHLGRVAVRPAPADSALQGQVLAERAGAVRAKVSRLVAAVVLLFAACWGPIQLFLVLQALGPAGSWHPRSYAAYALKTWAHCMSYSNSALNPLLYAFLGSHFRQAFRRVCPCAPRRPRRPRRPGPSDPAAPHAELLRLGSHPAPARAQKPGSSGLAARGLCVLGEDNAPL
SMILES,activation,Potency
c1cc(C(c2ccc(OCC3CO3)cc2)c2ccc(OCC3CO3)cc2)ccc1OCC1CO1 (stereo not given),0.514% (inactive),
O=S(=O)(O)c1cc(O)c2ccc(Nc3ccccc3)cc2c1,-1.99% (inactive),
Nc1ccc(N)c2ccccc12,-2.21% (inactive),
c1ccc(-c2ccccn2)nc1,2.97% (inactive),
Cc1cccc(C)c1NC(=O)CN(CC(=O)O)CC(=O)O,0.0261% [at 35.3 µM] (inactive),
Cc1cc(O)c2ccccc2c1O,2.48% [at 35.3 µM] (inactive),
CN(C)C(=O)Nc1ccccc1,-2.51% (inactive),
CC(C)(C)c1csc(-c2cc3cc(OCc4ccccc4CC(=O)O)ccc3o2)n1,8.42% (inactive),
CCC(C(=O)NC(=O)NC(C)=O)c1ccccc1 (stereo not given),0.951% [at 35.3 µM] (inactive),
COC(=O)[C@H]1[C@H]2C[C@@H]3c4[nH]c5cc(OC)ccc5c4CCN3C[C@H]2C[C@@H](OC(=O)/C=C/c2ccc(O)c(OC)c2)[C@@H]1OC,0% [at 35.3 µM] (inactive),
C[C@]12C(=O)OC(=O)[C@H]1[C@H]1C=C[C@@H]2C1,0.75% (inactive),
COC(=O)C1=C(C)NC(C)=C(C(=O)OCCCN2CCC(c3ccccc3)(c3ccccc3)CC2)C1c1cccc([N+](=O)[O-])c1 (stereo not given),0.973% [at 35.3 µM] (inactive),
CCOC(=O)c1ccc(C2CCC(NC[C@H](O)COc3ccc(O)c(NS(C)(=O)=O)c3)CC2)cc1 (stereo not given in full),-0.826% (inactive),
O=C(/C=C/c1ccc(O)c(O)c1)O[C@@H](C(=O)O)[C@@H](OC(=O)/C=C/c1ccc(O)c(O)c1)C(=O)O,-1.71% (inactive),
CN1CCCN=C1/C=C/c1cccs1,-0.645% [at 35.3 µM] (inactive),
O=C(Oc1cccc2cccnc12)c1ccccc1,-0.884% [at 35.3 µM] (inactive),
CC1C2CC(CC2C2CCCC(O)C2)C1(C)C (stereo not given),6.88% (inactive),
O=C(c1ccc(O)c(O)c1)c1ccc(O)cc1O,2.67% (inactive),
CC(COc1ccc(C(C)(C)C)cc1)OS(=O)OCCCl (stereo not given),-1.83% (inactive),
c1cc(N(CC2CO2)CC2CO2)ccc1OCC1CO1 (stereo not given),,inactive

SMILES,activation,Potency
N[C@@H](CCC(=O)O)C(=O)O,-0.0079% (inactive),
NC(=S)NC(N)=S,4.34% (inactive),
Cc1cccc(OCCOc2cccc(C)c2)c1,-5.06% (inactive),
O=C1NC(=O)[C@@H]2CC=CC[C@H]12,0.0165% (inactive),
CCC(C)(C)c1ccc(CC(C)CN2C[C@@H](C)O[C@@H](C)C2)cc1 (stereo not given in full),1.92% [at 35.3 µM] (inactive),
CNCC[C@H](Oc1cccc2ccccc12)c1cccs1,6.9% [at 35.3 µM] (inactive),
O=C(Oc1ccccc1)Oc1ccccc1,-1.32% (inactive),
Clc1ccc(C(Cn2ccnc2)OCc2ccsc2Cl)c(Cl)c1 (stereo not given),3.85% [at 35.3 µM] (inactive),
CC(C)N1C(=O)c2ccccc2C1=O,-1.69% (inactive),
CNCC[C@@H](Oc1ccccc1C)c1ccccc1,12.2% [at 35.3 µM] (inactive),
Cc1cc(CCN2CCN(c3nsc4ccccc34)CC2)cc2c1NC(=O)CC2(C)C,6.46% (inactive),
CN1CCC(Nc2ncc3ncnc(Nc4ccc(F)c(Cl)c4)c3n2)CC1,1.28% [at 35.3 µM] (inactive),
O=C1NC(=O)c2cccc3cccc1c23,-3.38% (inactive),
CCC(CC)CO,0.614% (inactive),
COc1ccc(Cc2cnc(N)nc2N)cc1OC,-0.7% [at 35.3 µM] (inactive),
CC(CN(CCN(CC(C)OCCO)CC(C)OCCO)CC(C)OCCO)OCCO (stereo not given),3.95% (inactive),
Cc1c(N)cccc1N,5.28% (inactive),
C=C(C)[C@@H]1CC=C(C)CC1,0.469% (inactive),
CC1(COc2ccc(CC3SC(=O)NC3=O)cc2)CCCCC1 (stereo not given),0.191% [at 35.3 µM] (inactive),
c1cc(OCC2CO2)cc(OCC2CO2)c1 (stereo not given),0.833% (inactive),
